# Source: PubChem BioAssay (National Center for Advancing Translational Sciences (NCATS))
# CHX counter: counter-screen for Shiga toxin inhibitors: cycloheximide protein synthesis inhibition; cell reporter, cycloheximide protein synthesis inhibition counterscreen; max response, %; 300,000 compounds, 12% hits; in the data active means max response mostly above about 13%, no sharp cut-off; inactive means mostly below about 14%; further: read at 38.3 µM for the half of the compounds with a filed dose; 0% is about no effect
# Pf growth 48h: P. falciparum growth inhibition at 48 hours (one generation). 310,000 compounds, 5.9% hits. P. falciparum luciferase growth in erythrocytes, 48 h. Potency, µM (highest dose often 28.7 µM), without a hit: at the highest dose activity change, negative = inhibition, usual class: inhibitors; further: potency means the concentration at half of the fitted maximal effect; on the % scale 0 is the no-effect control and ±100 the full control effect
#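 Compounds are pin-transferred into medium, infected erythrocytes (2% hematocrit, 0.1% parasitemia final) are added, and plates sit one parasite generation at 37 C in 5% CO2. Detection reagent is then added and luminescence measured.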
# HCV inhibitor: HCV inhibition. Huh7.5.1 HCVcc-Cre infection, luciferase reporter, 44 h. Potency, µM (highest dose often 41.8 µM), without a hit: top-dose activity change, negative = inhibition, actives largely listed as inhibitors. 340,000 compounds, 3.4% hits; further: potency means the concentration at half of the fitted maximal effect; on the % scale 0 is the no-effect control and ±100 the full control effect
#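 Infectious HCVcc-Cre (~0.5 moi) was added to cells just after compound, with cells seeded 4 h earlier at 1,000 per well. Luciferase activity after 44 h culture reported infection; substrate was incubated 15 min at room temperature before reading.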
# Pf growth 96h: P. falciparum growth inhibition at 96 hour, primary screen for plastid delayed-death inhibitors; P. falciparum luciferase reporter growth, 96 h; Potency, µM (doses to about 28.7 µM), inactives show top-dose activity change, negative = inhibition, actives largely listed as inhibitors; 320,000 compounds, 6.9% hits; AID 504834; further: potency means the concentration at half of the fitted maximal effect; on the % scale 0 is the no-effect control and ±100 the full control effect
#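 Luminescence readout: decreased luciferase signal marks inhibited growth of reporter-expressing P. falciparum in infected red cells (2% hematocrit, 0.05% parasitemia final), exposed to compound two generations (96 h, 37 C, 5% CO2).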
# Shiga toxin inh: inhibitors of Shiga toxin in Vero cells; 290,000 compounds, 9.2% hits; inhibition, % at 38.7 µM; Vero cells, Shiga toxin protein synthesis inhibition reporter; in the data active means inhibition mostly above about 28%, no sharp cut-off; inactive means mostly below about 43%; further: 0% is about no effect
# HCMV inh: inhibitors of human cytomegalovirus | HFF cells, HCMV-luciferase reporter, 72 h; stronger effect = lower value | activity change, negative = inhibition, % at 57.5 µM | 410,000 compounds, 4.5% hits; in the data active means activity change below about -60%; inconclusive means no clear call, values can overlap the other calls; inactive means above about -39%; further: on the % scale 0 is the no-effect control and ±100 the full control effect
#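 Compounds were evaluated in HFFs infected with an HCMV luciferase reporter virus (MOI 1 PFU/cell). Luciferase in lysates collected 72 h post infection served as the replication measure.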
# The depositor's hits bear a star; i = inactive; ? = inconclusive; nt = no result shown; + = active, no number; [ ] = dose if it differs, or a comment. A selection: hits, their analogues and other compounds. The true share with any hit is near 21%. Unless noted, the call rests on the fitted dose curve; in most records, active means well fitted inhibition curve with a large enough effect; inconclusive means small, poorly fitted or top-dose-only effect, or another doubt; inactive means no such curve, though single readings can be large or run the other way.
SMILES,CHX counter,Pf growth 48h,HCV inhibitor,Pf growth 96h,Shiga toxin inh,HCMV inh
CC(C)CNC(=O)CSc1ccc(Cl)cc1,14.1*,nt,3.3%,44.5%,46.8,-20.5
CCOc1ccc(C(=O)c2oc3ccccc3c2NC(=O)c2cc(-c3ccc(C)cc3)on2)cc1,nt,nt,nt,nt,nt,-19.3
CN(NS(=O)(=O)c1ccc(Br)cc1)c1nc(C(F)(F)F)nc2ccccc12,8.5,0.0%,-14.7%,13.3%,-4.8,-64.4*
c1cncc(-c2noc(CC3CCCCC3)n2)c1,41.1*,6.0%,3.5%,nt,54.5*,24.4
C/C(=N/NC(=O)CNC(=O)c1ccccn1)c1cccc([N+](=O)[O-])c1,-1.0,13.5%,-0.6%,20.5%,-10.3,-32.7
Cc1cccc(-n2c(=O)c3c(c4cc(C)ccc4n3C)n(CC(=O)Nc3ccc(C)cc3C)c2=O)c1,nt,nt,nt,nt,nt,7.4
COc1cccc(OCC(O)CNC2CCCC2)c1 (configuration not stated),-0.4,1.5%,8.2%,?,5.0,-2.7
CCOC(=O)[C@]12CCC=C1N(Cc1ccc(Cl)cc1Cl)C(=O)[C@H](CC(=O)NCc1ccc(OC)c(OC)c1)C2,nt,nt,nt,nt,nt,-92.6*
COc1cccc(-c2ncc3ccccn23)c1,36.3*,166.1%,?,55.1%,71.2*,77.6
COCCCNC(=O)c1ccc(NS(C)(=O)=O)cc1,10.2,12.1%,-5.3%,nt,-3.5,15.2
O=C(NC(=S)Nn1cnnc1)c1ccccc1Br,1.1,21.7%,10.4%,77.2%,-4.9,-20.3
COc1ccc(-c2cc(C(=O)Nc3cccnc3)c3ccccc3n2)cc1OC,2.5,?,-2.9%,45.7%,-20.8,127.5
CCCc1nnc(NC(=O)CSc2nnc(-c3ccco3)n2C)s1,-2.6,13.2%,1.0%,-18.8%,-10.6,-12.0
CC(C)(C)c1ccc(COn2c(=O)c(-c3ccco3)[n+]([O-])c3ccccc32)cc1,18.9*,nt,1.3%,-27.7%,5.2,-1.5
Cc1cc(-c2nnc(SCC(=O)Nc3ccccc3C)n2N)n[nH]1,5.5,-16.4%,12.8%,?,0.7,-33.8
CCOC(=O)N1CCN(C(=O)c2cc3c(-c4cccc(OC)c4)nn(C)c3s2)CC1,0.3,-27.2%,8.91µM*,-13.1%,44.7,8.8
CN(CC(=O)Nc1ccc(Cl)c(Cl)c1)C(=O)CNC(=O)C1CCCCC1,nt,32.5%,5.8%,1.4%,nt,-33.2
NC(=O)COc1ccc2oc(-c3ccccc3)cc(=O)c2c1,27.4*,123.5%,9.0%,27.0%[5.75 µM],69.2*,5.1
Cc1ccc(C(C)C)c(OCC(O)CN(C)Cc2ccccc2)c1 (configuration not stated),-3.9,nt,?,2.08µM*,-6.5,-70.4*
O=C(COc1ccccc1)Nc1nc(-c2ccc(S(=O)(=O)N3CCOCC3)cc2)cs1,-2.7,?,?,nt,-4.8,-38.0
Cc1ccc(S(=O)(=O)N2CCCCC2)cc1C(=O)Nc1cccnc1,-0.6,11.5%,1.6%,9.6%,-4.3,0.0
Cc1ccc(SCC(=O)OCC(=O)N(CC(C)C)c2c(N)n(Cc3ccccc3)c(=O)[nH]c2=O)c(C)c1,nt,53.0%,10µM*,-16.8%,nt,-11.3
Fc1ccccc1COc1ccc(Br)cc1CNCc1cccnc1,6.1,13.1µM*,?,?,10.9,-3.6
O=C(CC1S/C(=N/N=C2CCCCCC2)NC1=O)Nc1ccccc1C(F)(F)F (configuration not stated),3.8,-55.3%,-19.1%,-11.7%,-4.4,20.0
O=C(Nc1cccnc1Cl)c1cc(-c2ccc(Cl)cc2)on1,-2.4,24.3%,3.9%,-10.5%,-3.4,-31.6
SMILES,CHX counter,Pf growth 48h,HCV inhibitor,Pf growth 96h,Shiga toxin inh,HCMV inh
O=C(NC1CCC(O)CC1)c1ccc(NS(=O)(=O)c2cccc([N+](=O)[O-])c2)cc1 (configuration not stated),nt,-7.7%,0.6%,-28.6%,nt,13.1
Cc1c(C(=O)NCc2ccc3c(c2)OCCO3)sc(=O)n1Cc1cccc(C(F)(F)F)c1,nt,nt,nt,nt,nt,-78.6*
CCCS(=O)(=O)NC(=O)C1(C)CCCN(C(=O)c2ccc(OC)cc2OC)C1 (configuration not stated),nt,nt,nt,nt,nt,10.8
Nc1ncncc1-c1ccc(Cl)cc1,-4.5,?,15.1%,?,4.2,0.8
COc1ccccc1NS(=O)(=O)c1cc(NC(=O)CCC2CCCC2)ccc1N1CCOCC1,3.0,?,10.2%,?,9.7,-103.7*
COc1ccc(-c2cc(C(=O)Nc3ccccc3SC)no2)cc1,6.3,24.8%,-11.9%,0.0%,32.6,-12.1
CCOc1ccccc1-c1nnc2n1N=C(c1c(OC)cccc1OC)CS2,5.7,nt,nt,nt,20.4,nt
O=C(O)c1ccccc1-c1ccc(/C=C/c2cc(C(F)(F)F)[nH]c(=O)n2)o1,-1.9,5.2%,-0.3%,15.4%,-10.8,6.3
O=C(NCCN1CCCOC1=O)C(=O)NCCN1CCCOC1=O,-1.7,19.2%,21.6%,2.8%,-22.4,1.5
CCn1cc(/C=N\NC(=O)c2c[nH]c3ccccc23)c(C)n1,42.4,14.4%,17.6%,-17.9%,73.8*,-2.5
O=C(NCCNC1CCC(c2ccccc2)CC1)c1cccs1 (configuration not stated),-2.2,-8.1%,?,-108.4%,-28.9,-98.7*
COc1ccc(-c2cc(C(F)(F)F)nc(S(=O)(=O)CCCC(=O)Nc3cccnc3Cl)n2)cc1OC,19.3*,11.7µM*,?,-9.3%,12.8,23.8
CCOC1=C2CN(S(=O)(=O)c3ccccc3)[C@@H](c3ccccc3)C[C@H]2[C@H]2C(=O)N(c3ccccc3)C(=O)[C@H]2C1,nt,nt,nt,nt,nt,22.8
CCOC(=O)Cc1csc(NC(=O)CCCCCN2C(=O)c3cccc4cccc(c34)C2=O)n1,nt,nt,-19.9%,nt,nt,-27.1
COc1ccc(Nc2nnc(-c3ccc(C)c(S(=O)(=O)N4CCN(C)CC4)c3)c3ccccc23)cc1,nt,nt,nt,nt,nt,-99.1*
CCC(C)(C)n1nnnc1C(C(C)C)N(CCCO)Cc1cc2cc(C)ccc2[nH]c1=O (configuration not stated),-2.8,?,-4.2%,13.1µM*,-7.4,18.0
COCCNc1c2c(nc3c(-c4ccccc4)c(C)nn13)CCC2,-0.8,?,-46.3%,?,-8.3,15.0
COc1ccc(CC(=O)Nc2ccc(-c3nc4ccccc4s3)c(C)c2)cc1OC,nt,nt,nt,nt,nt,27.0
COc1ccc(OC)c(C(=O)c2coc3cc(Br)c(O)c(Br)c23)c1,nt,nt,9.6%,nt,nt,12.8
COc1ccc(COC(=O)C2CCN(S(=O)(=O)c3ccc(C)cc3)CC2)cc1,nt,-15.9%,-3.5%,0.1%,nt,-14.8
CCOc1ccc(-n2ccc(=O)c(C(=O)O)n2)cc1,-1.1,37.0%,9.5%,22.6%,-10.0,-33.5
N#C/C(=C(/O)CCl)c1nc2c(s1)CCc1ccccc1-2,30.3*,-14.4%,?,?,53.7*,41.9
CC(C)C(c1nnnn1CC1CCCO1)N1CCN(C2CCCC2)CC1 (configuration not stated),-5.0,6.2%,5.8%,13.1µM*,-12.4,0.9
CCOC(=O)c1ccc(-c2nnc(-c3ccc(Cl)cc3Cl)o2)cc1,9.6*,79.2%,6.2%,?,21.6,83.4
